Data on 28 compounds can be found in PubChem BioAssay.

For test [1], the target named is PEG-3 (UniProt Q6IN02). As to the kind of experiment: inhibition of PEG-3 promoter-driven reporter – cell-based, HeLa, luciferase, CREF/GAPDH counter-screen panel, dose response (AID 624167). To be noted: CREF/GAPDH counter-screens; HeLa PEG-Prom luciferase reporter, overnight, run 1, dose range 1, at 100 µM (top of the series) unless noted. A general note: A counterscreen serves to expose hits that act by an unwanted route or on another target.

Test [2] addresses PEG-3 (UniProt Q6IN02). The description is as above. To be noted: CREF/GAPDH counter-screens; HeLa PEG-Prom luciferase reporter, overnight, run 2, dose range 1, at 100 µM (top of the series) unless noted.
For test [3], the target named is Tumor necrosis factor receptor superfamily member 10B (Homo sapiens) (UniProt O14763). As to the kind of experiment: viability loss of caspase-8 NB7 cells with TRAIL – with/without TRAIL, luminescence panel, confirmation (AID 651596). To be noted: NB7 neuroblastoma + caspase-8, TRAIL sensitization, NB7 Caspase-8, with TRAIL, mean of runs, at 10 µM, stronger effect = higher value.

Assay in test [4]: as above
Particulars: NB7 neuroblastoma + caspase-8, without TRAIL, NB7 Caspase-8, without TRAIL, mean of runs, at 10 µM; in the data active = activity above about 50%; inactive = the rest.

Test [5] is described as follows: NFkB reporter suppression in cystic fibrosis bronchial cells – cell-based, uHTS hits, panel, cytotoxicity readout, dose response (AID 624344). To be noted: CF bronchial epithelial cells, PAF-induced NFkB reporter inhibition, with PAF, run 1; at 79 µM (top of the series) unless noted.
Assay in test [6]: as above
To be noted: CF bronchial epithelial cells, PAF-induced NFkB reporter inhibition, with PAF, run 2; at 79 µM (top of the series) unless noted.

The test system of test [7] is Rat fibroblasts (CREF). The test is described as follows: inhibition of PEG-3 promoter-driven reporter – cell-based, HeLa, luciferase, CREF/GAPDH counter-screen panel, dose response (AID 624167). To be noted: CREF/GAPDH counter-screens; run 1, dose range 1, at 100 µM (top of the series).
Test [8] concerns Rat fibroblasts (CREF). Described as above. To be noted: CREF/GAPDH counter-screens; run 2, dose range 1, at 100 µM (top of the series).
For test [9], the target named is Tumor necrosis factor receptor superfamily member 10B (Homo sapiens) (UniProt O14763). As to the kind of experiment: compound enhancement of TRAIL-induced cell killing – NB7 cells plus caspase-8, luminescence, panel, dose response (AID 652002). To be noted: NB7 neuroblastoma +caspase-8, TRAIL sensitization, luminescence viability, NB7+Caspase-8, with TRAIL, run 1; at 12.5 µM (top of the series).

For test [10] the target is unchanged. The test is described as above. To be noted: NB7 neuroblastoma +caspase-8, TRAIL sensitization, luminescence viability, NB7+Caspase-8, with TRAIL, run 2; at 12.5 µM (top of the series).
Assay in test [11]: as above
Particulars: NB7 neuroblastoma +caspase-8, no TRAIL, compound-alone cytotoxicity counter-screen, luminescence viability, NB7+Caspase-8, run 1; at 12.5 µM (top of the series) unless noted.

Assay in test [12]: as above
Particulars: NB7 neuroblastoma +caspase-8, no TRAIL, compound-alone cytotoxicity counter-screen, luminescence viability, NB7+Caspase-8, run 2; at 12.5 µM (top of the series) unless noted.

Structures are written as SMILES.

Sequence of Tumor necrosis factor receptor superfamily member 10B (Homo sapiens) (O14763 whole entry, looked up): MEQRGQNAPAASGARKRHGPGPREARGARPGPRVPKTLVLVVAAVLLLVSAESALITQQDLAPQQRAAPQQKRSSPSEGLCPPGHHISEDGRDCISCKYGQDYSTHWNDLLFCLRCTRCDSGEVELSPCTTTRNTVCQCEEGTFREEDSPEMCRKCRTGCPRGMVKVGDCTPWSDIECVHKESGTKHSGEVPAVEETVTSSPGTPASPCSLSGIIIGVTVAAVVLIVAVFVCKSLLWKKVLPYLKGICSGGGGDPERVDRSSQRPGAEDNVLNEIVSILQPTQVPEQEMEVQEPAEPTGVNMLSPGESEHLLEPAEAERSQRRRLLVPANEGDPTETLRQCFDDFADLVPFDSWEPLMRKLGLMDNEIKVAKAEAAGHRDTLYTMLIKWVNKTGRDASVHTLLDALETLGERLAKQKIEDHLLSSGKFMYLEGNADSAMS
Sequence of PEG-3 (Q6IN02 whole entry, looked up): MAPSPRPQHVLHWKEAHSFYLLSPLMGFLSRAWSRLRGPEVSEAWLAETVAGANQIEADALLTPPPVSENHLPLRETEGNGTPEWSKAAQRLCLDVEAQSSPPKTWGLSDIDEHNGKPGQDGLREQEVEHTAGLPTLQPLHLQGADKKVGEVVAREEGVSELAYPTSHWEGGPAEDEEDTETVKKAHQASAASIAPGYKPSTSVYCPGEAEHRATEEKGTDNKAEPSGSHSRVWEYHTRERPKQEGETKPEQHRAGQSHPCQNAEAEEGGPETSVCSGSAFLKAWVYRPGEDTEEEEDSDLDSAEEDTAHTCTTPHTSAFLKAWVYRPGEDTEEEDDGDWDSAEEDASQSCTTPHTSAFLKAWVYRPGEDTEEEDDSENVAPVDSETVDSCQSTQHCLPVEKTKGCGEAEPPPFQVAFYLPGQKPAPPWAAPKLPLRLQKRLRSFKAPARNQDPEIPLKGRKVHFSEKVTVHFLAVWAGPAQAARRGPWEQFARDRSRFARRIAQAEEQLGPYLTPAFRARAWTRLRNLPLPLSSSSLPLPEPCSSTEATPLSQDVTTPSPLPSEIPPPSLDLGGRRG

Consider `CCOc1cc(/C=N/N=C(N)N)ccc1OCc1ccc(Cl)cc1`, for which the inhibition (usually the change of the read-out against control, counted positive when it falls) in the test with PEG-3 [1] was found to be 99.3%; with PEG-3 [2], 98.5%. In addition, the activity in test [3] came to 70%; in test [4], 96.9%.

For the compound `CCCCCCCCCCCCCCC(O)C[N+](C)(CCO)CCO` (configuration not stated), the inhibition in the test with PEG-3 [1] is 94.8%; with PEG-3 [2], 101%; in test [5], 95.6%; in test [6], 96.1%. In addition, the activity in [3] is 94.9%; in test [4] it was 96.5%.

With `O=C1CCCCC1Sc1nnc(-c2ccc3c(c2)OCO3)o1` (configuration not stated), the inhibition in the test with PEG-3 [1] stood at 98.4%; in the test with PEG-3 [2], 95%; in the test with Rat fibroblasts (CREF) [7], 95%; in the test on Rat fibroblasts (CREF) [8], 94.3%. The activity in test [3] came to 48.4%; in test [4] it was 35.9%. The activity, % sensitization in test [9] came out at 19.6%; in test [10], 16.8%; in [11] it was 29.8%; in [12], 21.7%.

Regarding `O=C(Nc1ccccc1)NN(C(=O)CCl)c1ccccc1`, the inhibition in the test with PEG-3 [1] was found to be 102%; in the test with PEG-3 [2], 101%. For the same compound, the activity in test [3] and in [4] was 98.3% throughout.

For `CC(/C=C/c1ccccc1)=N/NC(=O)c1cc([N+](=O)[O-])cc([N+](=O)[O-])c1`, the inhibition with PEG-3 [1] is 94.6%; with PEG-3 [2], 86.3%; in the test on Rat fibroblasts (CREF) [7], 47.1%. Further, the results for the activity in test [3] and in [4] were 21.2% and 30.8%, respectively.

Consider `COc1cccc(CN(C)C(=O)C(CCSC)NS(=O)(=O)c2ccc3c(c2)OCCO3)c1OC` (configuration not stated), for which the inhibition is 73.9% with PEG-3 [1], 99.1% with PEG-3 [2], 110% in test [5] and 106% in test [6].

Regarding `CCCC(=O)N1CCCC(c2cc(C(=O)Nc3ccccc3)no2)C1` (configuration not stated), the inhibition in the test with PEG-3 [1] turned out to be 85.5%; in the test with PEG-3 [2] it was 90.8%. The activity amounted to 52.6% in test [3] and 37.5% in [4].

Consider `COc1nc(N)c(C#N)c(-c2ccc(N(C)CCC#N)cc2)c1C#N`, for which the inhibition is 52.9% with PEG-3 [1], 53% with PEG-3 [2], 97.1% [at 39.5 µM] in test [5] and 84.4% [at 39.5 µM] in test [6].

With `Cc1cccc(-n2ncc3c(N(C)C4CCCCC4)ncnc32)c1`, the figures for the inhibition with PEG-3 [1] and with PEG-3 [2] were 89% and 91.4%, respectively. The activity in test [3] came to 89.4%; in test [4], 88%.

For `O=C(c1ccc(Cl)cc1)N1CCCCC(Sc2nnc(-c3ccc4c(c3)OCO4)o2)C1=O` (configuration not stated), the inhibition with PEG-3 [1] was found to be 93.2%; in the test with PEG-3 [2], 67.1%; in the test on Rat fibroblasts (CREF) [7], 98%; in the test on Rat fibroblasts (CREF) [8] it was 85.5%. Further, the activity is 75.8% in test [3] and 72.6% in test [4].

In the case of `Cc1ccc(-n2cc(-c3ccccc3)c3c(N4CCOCC4)ncnc32)cc1`, the inhibition came out at 101% in the test with PEG-3 [1], 102% with PEG-3 [2], 107% in test [5] and 101% in test [6].

`Cc1cc2sc3ccc(C#CC4(O)CCCCC4)cc3c(=O)c2cc1C`: the inhibition was 84.2% with PEG-3 [1] and 93.8% with PEG-3 [2]. In addition, the activity was found to be 91.2% in [3] and 90.1% in test [4].

As for `CN(C)c1ccc(Nc2nc(N)c3ccccc3n2)cc1`, the inhibition with PEG-3 [1] was 97.9%; with PEG-3 [2] it was 99.2%; in the test on Rat fibroblasts (CREF) [7], 97.2%; with Rat fibroblasts (CREF) [8] it was 98%. Besides, the activity was found to be 95.9% in test [3] and 95.8% in [4].

`COc1cccc(-c2nnc3n2N=C(C(C)(C)C)CS3)c1`: the inhibition stood at 98.1% in the test with PEG-3 [1], 99% with PEG-3 [2], 105% in test [5] and 114% in test [6].

For `CS(=O)(=O)c1ccc2nc(NC(=O)CCS(=O)(=O)c3ccccc3)sc2c1`, the inhibition was 85% with PEG-3 [1], 92.7% with PEG-3 [2], 98.1% in test [5] and 97.7% in test [6].

Regarding `Cc1nn(C(C)(C)C)c(C)c1/C=N/OC(=O)Nc1ccc(Cl)cc1`, the inhibition with PEG-3 [1] was found to be 98.8%; with PEG-3 [2] it was 98.3%. The activity in test [3] amounted to 94.2%; in test [4], 91.5%.

`CCCCCCCCCCCCCCCC(O)C[N+](C)(C)CCO` (configuration not stated): the inhibition in the test with PEG-3 [1] turned out to be 102%; with PEG-3 [2] it was 98.9%. The figures for the activity in test [3] and in [4] were 95.8% and 97.1%, respectively.

For `CCOC(=O)c1c(C)[nH]c(C(=O)OCC(=O)Nc2sccc2C(N)=O)c1C`, the inhibition with PEG-3 [1] came to 76.2%; with PEG-3 [2], 101%. The results for the activity in [3] and in test [4] were 69.8% and 62.2%, respectively.

On to `O=C(NC1CCCCC1)C(c1cccnc1)N(C(=O)CCl)c1cccc(Cl)c1` (configuration not stated), for which the inhibition came out at 97.7% with PEG-3 [1] and 102% with PEG-3 [2]. In addition, the activity in [3] was 99.3%; in [4], 99.5%.

Regarding `CN1CCN(c2ccc(NC(=O)N3CCc4ccccc43)cc2)CC1`, the results for the inhibition with PEG-3 [1] and with PEG-3 [2] were 87.9% and 92.8%, respectively. Also, the activity in test [3] amounted to 70.6%; in [4] it was 65.9%.

As for `COc1ccccc1N(C(=O)CCl)c1cn(C(C)=O)c2ccccc12`, the inhibition in the test with PEG-3 [1] turned out to be 98.1%; in the test with PEG-3 [2] it was 102%. For the same compound, the activity in [3] was 99.5%; in test [4], 98.3%.

`COc1ccc(NC(=O)c2cc3c(-c4ccc(OC)c(OC)c4)nn(C)c3s2)cc1OC`: the inhibition worked out at 107% in test [5] and 101% in test [6].

Turning to `CN1OC[C@@H]2CN[C@H](c3ccc(-c4cc5ccccc5o4)cc3)C[C@@H]21`, the inhibition with PEG-3 [1] amounted to 98%; with PEG-3 [2], 101%. For the same compound, the activity came out at 90.1% in test [3] and 90.9% in [4].

With `C#CCN(C[C@@H]1[C@@H](OC(=O)NCc2ccco2)[C@@H](OC(=O)NCc2ccco2)Cn2c(=O)ccc(=O)n21)S(=O)(=O)c1ccc(C)cc1`, the inhibition in test [5] amounted to 98.7%; in test [6], 111%.

As to `Cc1ccc2c(c1)C(=O)C(=O)N2Cc1ccc(Br)cc1`, the inhibition in [5] amounted to 106%; in test [6], 113%.

Regarding `Cc1ccc(NC(=O)c2ccccc2NS(=O)(=O)c2ccc(Cl)s2)cc1S(=O)(=O)N1CCOCC1`, the figures for the inhibition in test [5] and in [6] were 111% and 95.3%, respectively.

For the compound `CC(C)(C)C(=O)Nc1cc2nn(-c3ccccc3)nc2cc1Cl`, the values for the inhibition with PEG-3 [1] and in the test with PEG-3 [2] were 92.3% and 90.1%, respectively. Moreover, the activity was 98.2% in [3] and 97.7% in [4].

`CCN1CCN(c2ccc(S(=O)(=O)N3CCOCC3)cc2NC(=O)/C=C/c2ccc([N+](=O)[O-])cc2)CC1`: the results for the inhibition with PEG-3 [1] and in the test with PEG-3 [2] were 100% and 89.1%, respectively. In addition, the activity in [3] is 50.9%; in test [4] it was 62.1%.
